Experimental findings from PubChem BioAssay AID492998 (Southern Research Specialized Biocontainment Screening …, 2010) are described below.

In all, about 2,300 compounds went through this assay and about 550 (24%) were called active. The rule behind the calls is not given here. A selection follows. Results with a measured potency or affinity are listed apart.

A short description of this assay: Vero E6 cell cytotoxicity, dose response, cytotoxicity control for non-replicating M. tuberculosis project, secondary assay (AID 492998). The settings on record: series mostly up to 20 µM.
For the compound `Cc1ccc(C(=O)O/N=C(\N)c2cccc([N+](=O)[O-])c2)cc1`, the compound was classed as inactive.
In the case of `O=C(OCCCOC(=O)c1ccc([N+](=O)[O-])o1)c1ccc([N+](=O)[O-])o1`, the compound was classed as inactive.
The same measure for `CCOC(=O)C1CCN(CCCSc2ccc(Cl)cc2)CC1`: “inactive”; for `Cc1ccc(NC(=O)C2=C(c3ccccc3)S(=O)(=O)CCS2(=O)=O)cc1`: “inactive”.
The same measure for `C/C(=N\NC(=O)c1cc([N+](=O)[O-])cc([N+](=O)[O-])c1)c1ccco1`: “inactive”.
Consider `C/C(=N\NC(=O)COc1ccc(C)cc1Br)c1cc([N+](=O)[O-])cs1`, for which the outcome was inactive.
The same measure for `O=C(CCN1CCC(c2ccccc2)C1)c1ccccc1` (stereo not drawn): “inactive”; for `COC(=O)COc1ccc2c(-c3cccc([N+](=O)[O-])c3)cc(=O)oc2c1`: “inactive”; for `CCOC(=O)c1c(NC(=O)COC(=O)c2ccccn2)sc2c1CCC2`: “inactive”.
The same measure for `COc1ccc(-c2nnn(CC(=O)OC3CCCCC3)n2)cc1OC`: “inactive”; for `COc1ccc2c(c1)sc(=N)n2C`: “inactive”; for `CCOC(=O)C(C)Oc1cc(Cl)c(C=O)cc1OC` (stereo not drawn): “inactive”.
The same measure for `CC1=NN(c2ccccc2)C(=O)C1C(=O)c1ccccc1` (stereo not drawn): “inactive”.
Consider `O=C(OCc1nc2ccccc2s1)c1ccc(Br)o1`, for which the call was inactive.
With `COc1ccc(N=Cc2nc(-c3ccccc3)oc2OC(C)=O)cc1` the entry was “inactive”; with `Cc1ccc(NC(=O)COC(=O)C(NS(=O)(=O)c2ccc(Cl)cc2)C(C)O)cc1C` (stereo not drawn), “inactive”; with `O=C(Nc1nnc(-c2ccc(Br)cc2)o1)C1=COCCO1`, “inactive”.
Regarding `C/C(CC(=O)Nc1ccc(C)c(Cl)c1)=N\NC(=O)c1ccco1`, the compound was classed as inactive.
As for `O=C(Nc1nnc(-c2cc(Cl)ccc2Cl)o1)C1=COCCO1`, the call was inactive.
With `O=C(Nc1nnc(-c2ccccc2Cl)o1)c1ccco1` the entry was “inactive”; with `Cc1ccc(-c2nnc(Cc3ccc([N+](=O)[O-])cc3)o2)cc1`, “inactive”; with `O=C(Nc1nnc(-c2ccc(Br)cc2)o1)c1ccco1`, “inactive”.
With `Cc1ccc(C)c(-c2nnc(NC(=O)COc3ccccc3)o2)c1` the entry was “inactive”; with `CCc1nnc(NC(=O)CN2CCN(c3ccccc3F)CC2)s1`, “inactive”.
With `CC(C)[C@H]1CN=C2N(C[C@H](C)NC(=O)CCC3CCCCC3)[C@H](Cc3ccc(O)cc3)CN21` the entry was “inactive”; with `COc1ccc(C2=Nc3ccccc3OC2)cc1`, “inactive”.
Regarding `O=C(OCC#CCSc1nnc(-c2ccccc2)o1)c1ccco1`, the outcome was inactive.
The same measure for `Cc1ccnc(NC(=O)COc2ccc3c(c2)CCC3)c1`: “inactive”.
With `COCCCNC(=O)COC(=O)c1ccc(-c2nc3ccccc3s2)s1` the entry was “inactive”.
The same measure for `COc1ccc(C(C)=O)cc1COC(=O)c1ccc2ccccc2n1`: “inactive”.
Turning to `CC1Cc2ccccc2N1C(=O)COC(=O)c1ccc(Cl)nc1` (stereo not drawn), the outcome was inactive.
With `Cn1c(=O)c2c(=O)cc(NNC(=O)CC#N)[nH]c2n(C)c1=O` the entry was “inactive”.
The same measure for `COC(=O)COc1ccc(S(=O)(=O)NCc2ccc3c(c2)OCO3)cc1`: “inactive”.
The same measure for `COc1ccc(NCC(=O)N2CCCC2)cc1Cl`: “inactive”; for `CC1CCc2c(sc3nc(CSc4ncn[nH]4)[nH]c(=O)c23)C1` (stereo not drawn): “inactive”.
As to `CCOC(=O)COc1ccc2c(=O)c(-c3ccccc3)coc2c1`, the call was inactive.
The same measure for `C=CCN1C(=O)C2(NNc3ccccc3O2)c2ccccc21` (stereo not drawn): “inactive”.
With `Cc1ccc2c(c1)C(=O)C(=O)N2CCCOc1ccccc1` the entry was “inactive”; with `O=C(c1ccccc1)n1c(=O)c(F)cn(COCCBr)c1=O`, “inactive”.
With `Cc1cc(C)cc(NC(=O)CCc2ccc(C)o2)c1` the entry was “inactive”.
Consider `CCc1ccc(N=CC2=C(O)CC(c3ccco3)CC2=O)cc1` (stereo not drawn), for which the outcome was inactive.
For the compound `C/C(=N/NC(=O)c1ccco1)c1ccc(Br)s1`, the outcome was inactive.
With `Cc1ccc(/C=C2\SC(=S)N(C3CCS(=O)(=O)C3)C2=O)o1` (stereo not drawn) the entry was “inactive”.
With `COC(=O)c1ccc(CO/N=C/c2ccc(OC)cc2)o1` the entry was “inactive”; with `CCOC(=O)COc1ccc(C(=O)NC2CCCCC2)cc1`, “inactive”.
Take `O=c1c2cc(Cl)ccc2nc(-c2ccccc2Cl)n1O`: the call was inactive.
With `O=[N+]([O-])c1ccc2nc(SCc3cn4cc(Cl)ccc4n3)[nH]c2c1` the entry was “inactive”; with `O=c1c2c([N+](=O)[O-])cc([N+](=O)[O-])cc2sn1-c1ccc(Br)cc1`, “inactive”.
With `Cc1nc2ccc(Cl)cc2nc(C)/c1=N\O` the entry was “inactive”; with `N/C(=N\OC(=O)c1cccc(Br)c1)c1ccc([N+](=O)[O-])cc1`, “inactive”.
With `O=C(Oc1cccc([N+](=O)[O-])c1)c1ccc2c(=O)n3c(nc2c1)CCC3` the entry was “inactive”.
For the compound `CCOC(=O)c1cn(Cc2cccc(Cl)c2)nn1`, the call was inactive.
With `O=C(O)c1ccccc1C(=O)NNc1ccc(Cl)cc1`, the call was inactive.
The same measure for `CCCCCC1CC(CC(=O)NC(=S)Nc2ccc([N+](=O)[O-])cc2)C(=O)O1` (stereo not drawn): “inactive”; for `Cc1c(Cl)cccc1NC(=O)C1COc2ccccc2O1` (stereo not drawn): “inactive”; for `CCOC(=O)NC(=O)COC(=O)CCCSc1nc2ccccc2s1`: “inactive”.
With `Cn1ccsc1=NC(=O)c1ccccc1F` the entry was “inactive”.
The same measure for `CCc1ccc(C(=O)NC2CCCCC2)s1`: “inactive”; for `Cc1ccc(Sc2ccc(C=C3C(=O)N(C)C(=O)N(C)C3=O)o2)cc1`: “inactive”.
On to `Cc1cc(C(=O)NNc2cc(Cl)ccc2Cl)no1`, for which the result was inactive.
With `CC(C)(C)OC(=O)NCCC(=O)Oc1ccc2ccc(=O)oc2c1` the entry was “inactive”.
With `COC(=O)[C@@H](NC(=O)c1cc(COc2cncc(Cl)c2)on1)c1ccccc1` the entry was “inactive”; with `Cc1ccc(NC(=O)CN(C)CC(=O)Nc2ccc(F)c(Cl)c2)cc1`, “inactive”; with `CCOC(=O)COc1cc([N+](=O)[O-])cc2cccnc12`, “inactive”.
The same measure for `NCCNc1ccc([N+](=O)[O-])c2cccnc12`: “inactive”; for `O=[N+]([O-])c1cnc(Nc2ccc(Cl)cn2)c([N+](=O)[O-])c1`: “inactive”; for `O=C1c2cccc3cc([N+](=O)[O-])cc(c23)C(=O)N1c1ccccc1O`: “inactive”.
Regarding `Fc1ccc(N2CCN(Cc3nnc(-c4ccccc4)o3)CC2)cc1`, the result was inactive.
`Cc1occc1-c1nnc(-c2cc([N+](=O)[O-])cc([N+](=O)[O-])c2)o1`: the compound was called inactive.
The same measure for `S=C(Nc1ccc2c(c1)OCO2)Nc1ccc2c(c1)OCO2`: “inactive”; for `CCOC(=O)c1cc(-c2csc(COc3ccccc3)n2)on1`: “inactive”; for `CC(=O)N1CCC(=NNC(=O)c2cccs2)CC1`: “inactive”.
With `NC1CCN(c2c(F)cc3c(=O)c(C(=O)O)cn(C4CC4)c3c2Cl)C1` (stereo not drawn) the entry was “inactive”.
